Bioassay records (PubChem BioAssay)
MCF10A rereplic – A quantitative high throughput screen for small molecules that induce DNA re-replication in MCF 10a normal breast cells | actives 2.9% (n = 350,000) | Potency, µM (titrated, usually from 46.1 µM), for the others: top-dose activity, positive = re-replication, usual class: activators | AID 624296, 2012 | MCF 10A DNA re-replication, Hoechst nuclear intensity, 48 h; note: potency is the fitted concentration of half-maximal effect; % of control where 0% means no effect; nearly all actives have a fitted effect of over 50% in size
VP16 counter – VP16 counterscreen qHTS for inhibitors of ROR gamma transcriptional activity. actives 3.5% (n = 310,000). AID 2546, 2010. Drosophila S2 Gal4-VP16 UAS-luciferase, luminescence, 20 h. Potency, µM (titrated, usually from 53.6 µM), for the others: at the top dose activity, negative = inhibition, hits mostly inhibitors;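 note: Gal4-VP16 expression switched on by copper sulfate through the metallothionein promoter; potency is the fitted concentration of half-maximal effect; % is set by controls: 0 for no effect and ±100 for the full control effect; nearly all actives have a fitted effect of over 50% in size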
SW480 rereplic – A quantitative high throughput screen for small molecules that induce DNA re-replication in SW480 colon adenocarcinoma cells | Potency, µM (series often up to 46.1 µM), for inactives: at the top dose re-replication activation, actives largely listed as activators | SW480 DNA re-replication, Hoechst DNA content imaging, 48 h | AID 624297, 2012 | actives 1.8% (n = 340,000); note: potency is the fitted concentration of half-maximal effect; % of control where 0% means no effect; nearly all actives have a fitted effect of over 55% in size
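250 cells/well; 23 nL cpd via pin tool; 48 hr, 37 C, 5% CO2; Hoechst 40 min; imager read of total nuclear intensity, ex 405/em 500-530 nm.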
RORg inh – qHTS for inhibitors of ROR gamma transcriptional activity. Drosophila S2 Gal4-RORgamma UAS-luciferase reporter, 20 h. AID 2551, 2010. Nuclear receptor ROR-gamma (Mus musculus), P51450. actives 5.4% (n = 310,000). Potency, µM (doses to about 53.6 µM), for inactives: at the top dose activity change, negative = inhibition, usual class: inhibitors; note: potency is the fitted concentration of half-maximal effect; % is set by controls: 0 for no effect and ±100 for the full control effect; nearly all actives have a fitted effect of over 60% in size
Target sequence (P51450 whole entry, looked up, the tested form may be a part): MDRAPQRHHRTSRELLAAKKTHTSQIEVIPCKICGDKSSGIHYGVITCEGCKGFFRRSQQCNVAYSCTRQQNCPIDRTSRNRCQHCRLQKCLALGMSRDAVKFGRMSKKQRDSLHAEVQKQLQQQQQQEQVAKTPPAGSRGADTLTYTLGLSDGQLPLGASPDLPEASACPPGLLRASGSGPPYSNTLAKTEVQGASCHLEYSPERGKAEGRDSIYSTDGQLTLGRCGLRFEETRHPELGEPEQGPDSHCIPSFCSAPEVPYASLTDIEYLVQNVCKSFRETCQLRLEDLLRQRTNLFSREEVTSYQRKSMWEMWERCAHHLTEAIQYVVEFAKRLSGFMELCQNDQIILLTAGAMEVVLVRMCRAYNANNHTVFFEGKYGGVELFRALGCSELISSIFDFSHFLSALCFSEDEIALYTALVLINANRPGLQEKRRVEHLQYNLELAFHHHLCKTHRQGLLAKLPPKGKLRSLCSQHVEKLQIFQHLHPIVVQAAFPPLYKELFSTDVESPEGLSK
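Using a luciferase readout, inhibitors were identified by reduced reporter activity in Drosophila cells coexpressing a copper-inducible Gal4–ROR gamma fusion and UAS-driven Photinus luciferase, incubated 20 hr after 700 uM copper sulfate.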
Giardia killer – Small Molecules that selectively kill Giardia lamblia: qHTS; Giardia lamblia trophozoite viability; actives 0.15% (n = 340,000); AID 540267, 2011; activity change, % at 7.66 µM, hits read low; in the data active = activity change below about -80%; inconclusive = between about -30% and that limit;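 note: parasites exposed to compound for two days anaerobically before the ATP read; % is set by controls: 0 for no effect and ±100 for the full control effect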
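Trophozoites 100 cells/well + cpd; 48 hrs, 37 deg C, anaerobic. ATPLite 1-Step added, 15-30 min RT, luminescence read (ATP-based viability).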
BCR signal inh – qHTS Assay to Find Inhibitors of Chronic Active B-Cell Receptor Signaling; ABC-DLBCL IkBa-CBG/CBR reporter, luminescence ratio, 4 h; Potency, µM (doses to about 46.1 µM), for the others: at the top dose activity change, negative = inhibition, most hits filed as inhibitors; actives 0.05% (n = 340,000); AID 493014, 2011; active = well fitted inhibition curve with a large enough effect in the signal ratio, with a control signal flat, not every such curve was filed as active; inconclusive = small, poorly fitted or top-dose-only effect, or effect the other way, or a change in a side signal; the % refers to the signal ratio;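 note: potency is the fitted concentration of half-maximal effect; plate controls were basal doxycycline-induced cells for no effect and cells given 10 µM MG132 for full effect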
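TMD8 ABC-DLBCL cells carrying doxycycline-inducible green luciferase fused to IkappaBalpha plus unfused red luciferase were exposed to compounds (up to 46 uM) for 4 hrs at 37C. Activity came from the overlap-corrected green/red luminescence ratio.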
* = called active by the depositor; ? = inconclusive; / = not tested or not shown; [ ] = dose if it differs, or a comment. Shown are actives, neighbours in structure and some others; about 8.3% of the full set was active somewhere. Unless noted, calls come from the whole dose curve; as a rule, active = well fitted curve in the direction sought with a large enough effect; inconclusive = small, poorly fitted or top-dose-only effect, or another doubt; inactive = no such curve, though single readings can be large; an effect the other way counts as inactive or inconclusive.

SMILES	MCF10A rereplic	VP16 counter	SW480 rereplic	RORg inh	Giardia killer	BCR signal inh
Nc1cccnc1Sc1ccc([N+](=O)[O-])cn1	0%	?	?	4µM*	3	1%
COc1ccccc1NS(=O)(=O)c1cccc(C(=O)N/N=C/c2ccc(N3CCOCC3)cc2)c1	11%	-12%	-4%	-52%	-5	1%
O=C(CS(=O)(=O)c1ccc(Cl)cc1)Nc1nnc(-c2cccs2)o1	11%	?	-3%	14µM*	-8	1%
COc1ccccc1N1CCN(C(=O)c2c(-c3ccccc3)noc2C)CC1	11µM*	-6%	?	-21%	2	-23%
CC(C)(Oc1ccc(Cl)cc1)C(=O)Nc1c2c(nn1C(C)(C)C)CS(=O)(=O)C2	6%	/	4%	/	31	5%
COc1ccc(C(=O)Nc2ccc3c(c2)C(=O)c2ccccc2C3=O)cc1OC	-1%	-9%	0%	2%	0	0%
Cc1ccc(-c2cc(=O)c3cc(F)ccc3[nH]2)cc1	?	-3%	0%	16%	-8	-1%
COc1ccccc1NC(=O)CN(C)S(=O)(=O)c1cccc2cccnc12	0%	-11%	-5%	-30%	35	1%
O=C1CN(C(=O)COc2ccc(Cl)c(Cl)c2)c2ccccc2N1	6%	/	6%	/	0	?
O=C(CNS(=O)(=O)c1ccc(Br)cc1)NCc1cccnc1	-1%	3%	-3%	3%	16	0%
O=C1CCC(c2ccccc2)(C2CCN(Cc3ccccc3)CC2)C(=O)N1 (stereo not drawn)	-1%	-6%	1%	-20%	7	3%
O=C(NCc1ccco1)NC(=O)c1csc([N+](=O)[O-])c1	-8%	-11%	-2%[9.22 µM]	16%	-82*	?
O=C(CSc1nc2ccccc2c(=O)n1CCCN1CCOCC1)Nc1ccc(F)c(Cl)c1	?	/	22%	/	-6	-7%
COCC(=O)Nc1cc(C)cn(Cc2ccc(F)cc2)c1=O	?	4%	-37%	8%	-10	1%
O=C(N/N=C/c1ccccc1O)C(=O)Nc1ccccn1	-8%	10µM*	-9%	1.4µM*	-24	?
COc1ccc(N2CC(C(=O)Nc3nnc(SCC(=O)NCc4ccco4)s3)CC2=O)cc1 (stereo not drawn)	5%	6%	-1%	-14%	2	6%
O=c1[nH]c(/C(Cl)=C/c2cc(Cl)ccc2O)nc2cc(Cl)ccc12	15µM*	-4%	26%	11%	-21	?
COCCCNC(=O)CC1C[C@H](C(=O)N2CCCCC2)[C@@]2(CCc3ccccc3)c3[nH]c4ccc(OC)cc4c3CCN2C1=O (stereo partly drawn)	-1%	/	18µM*	/	5	?
O=C(N/N=C/c1cc(Cl)ccc1O)c1ccc(Br)cc1	14%	?	1.6µM*	2.8µM*	10	3%
O=C(COc1ccccc1-c1ccccc1)NCCN1C(=O)S/C(=C\c2cccnc2)C1=O	?	20µM*	/	-42%	12	-9%
CC(C)CNC(=O)COC(=O)c1c2c(nc3ccccc13)/C(=C\c1cccs1)CC2	?	/	6.5µM*	/	-10	/
Cc1ccc(-c2cc(-c3cccc(F)c3)n[nH]2)c(O)c1	?	10µM*	9%	11µM*	21	?
COc1ccc(-c2nc3c(n2O)CCCC3=O)cc1OC	0%	-4%	2%	-18%	-4	0%
CN(C)/C=C1\C(=O)Nc2ccccc21	-1%	-2%	-7%	-13%	-24	19%
CC/C=C\C/C=C\C/C=C\C/C=C\C/C=C\CCC(=O)O[C@H](COCCCCCCCCCCCCCCCC)COP(=O)([O-])OCC[N+](C)(C)C	/	2%	/	30%	/	/
SMILES	MCF10A rereplic	VP16 counter	SW480 rereplic	RORg inh	Giardia killer	BCR signal inh
S=C(Nc1cccnc1)Nc1cccc2cnccc12	8%	-16%	5%	-17%	-7	1%
Cc1ccccc1C(=O)Nc1cccc(NC(=O)c2cccnc2)c1	1%	3%	0%	2%	?	?
Cc1ccc(-c2n[nH]c(=S)n2/N=C/c2cccs2)cc1	-10%	3.2µM*	?	5µM*	8	?
CCN(CC)c1ccc2cc(-c3nnc(-c4ccncc4)o3)c(=O)oc2c1	-1%	-2%	2%	7%	-10	-22%
COc1cc2c(cc1NC(=O)COCC(=O)O)oc1ccccc12	7%	-10%	2%	2%	-4	?
CN(Cc1ccco1)c1nc(-c2ccoc2)nc2ccccc12	/	-6%	/	0%	/	/
O=C(Nc1ccon1)c1ccc(Cl)c(S(=O)(=O)N2CCCCC2)c1	9%	2.2µM*	-4%	1.4µM*	7	-1%
N#CCC(=O)Nc1ccc(C(=O)OCc2ccccc2Oc2ccccc2)cc1	21µM*	4%	?	20%	-14	?
O=S1(=O)CC(O)C(N(CCO)C(=S)Nc2ccccc2)C1 (stereo not drawn)	0%	6%	-7%	-42%	2	?
O=C1NC(Cc2c[nH]c3ccccc23)C(=O)N1Cc1ccc(CN2C(=O)NC(Cc3c[nH]c4ccccc34)C2=O)cc1 (stereo not drawn)	21µM*	-9%	27%	0%	7	?
CC1CCCC(C)N1C(=O)CSc1nnc(-c2ccco2)n1C (stereo not drawn)	2%	/	-6%	/	19	-1%
COc1ccccc1Cn1c(=O)c2ccccc2n2c(Sc3ncnc4sccc34)nnc12	18µM*	?	21µM*	11µM*	-1	1%
CCOc1cc(C)c(-c2onc(C(F)(F)F)c2-c2csc(C)n2)c(O)c1	?	11µM*	8%	12%	-12	5%
O=C(NCc1cc(C(F)(F)F)cc(C(F)(F)F)c1)C1CC(c2ccccc2F)=NO1 (stereo not drawn)	-1%	/	-3%	/	3	/
COc1ccccc1OCCn1cc(/C=N/NC(N)=S)c2ccccc21	13%	2µM*	-1%	0.5µM*	4	?
CC(C)(C)c1ccc(/C=N/NC(=S)NC2CCCCC2)cc1	16µM*	3.2µM*	?	1.1µM*	-2	6%
Cc1ccc(S(=O)(=O)NC(=NC(C)C(=O)O)c2ccccc2)cc1 (stereo not drawn)	-5%	-9%	-2%[9.22 µM]	-4%	7	1%
Cc1ccc(NC(=O)C(NC2CCCc3ccccc32)c2ccccc2)cc1Cl (stereo not drawn)	1.3µM*	-65%	?	2%[10 µM]	-11	14%
CC(C)(C)C(=O)Nc1ccc2c(c1)C(=O)C(=O)c1ccccc1-2	/	/	/	/	13	/
